The full data set covers some 7,900 targets. This sample favours those with a hit. About 0.6% of all pairs of compound and target were hits. A number with no mark means an inactive call.
Assays:
Assay in all cases: log2 fold change, soluble protein after heating vs DMSO (PISA); higher = thermal stabilisation; K562 cells, 10 uM, 30 min; active = over 0.2 and 3.5 SD of the protein, either way, in both replicates (recomputed)
[1] = compound: C#Cc1cccc(Nc2ncnc3cc(OCCOC)c(OCCOC)cc23)c1 [erlotinib]
Method in brief: (§1)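 Quantification of soluble protein used TMTpro 16plex LC-MS/MS, with channel sums equalised. Samples were the supernatant after 21,000xg for 90 min of pooled aliquots from K562 cells (2×10^6 cells/mL) treated with 10 μM compound for 30 min, heated for 3 min over 48°C-58°C, and extracted in PBS with 0.5% NP-40 at 4°C. Values, from duplicates, describe thermal stability against control samples on a log2 fold-change scale.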

[2] = compound: C/C(=N\NC(=O)C1=CC(=CC=C1)S(=O)(=O)N2CCOCC2)/C3=C(C=CC(=C3)Cl)O
Method in brief: as §1

[3] = compound: C1=CC(=C(C=C1Cl)C2=NC3=NC=CN=C3C(=N2)NC4=CC=NC=C4)F
Method in brief: as §1

[4] = compound: C1=CC(=CC=C1C2=NC3=C(N2)C=C(C=C3)C(=O)N)OC4=CC=C(C=C4)Cl
Method in brief: as §1

[5] = compound: C1=CC2=C(C=CC(=C2)/C=C\3/C(=O)NC(=NCC4=CC=CS4)S3)N=C1
Method in brief: as §1

[6] = compound: C1=CC2=NC=CN=C2C=C1/C=C/3\C(=O)NC(=O)S3
Method in brief: as §1

[7] = compound: C1=CC=C(C=C1)C2=NC(=C(N2)C3=CC=NC=C3)C4=CC(=C(C=C4)Cl)O
Method in brief: as §1

[8] = compound: C1=CC=C2C(=C1)C3=NNC4=CC=CC(=C43)C2=O
Method in brief: as §1

[9] = compound: C1CCN(C1)C(=O)NC2=CC=CC(=C2)NC3=NC=C(C(=N3)NCCC4=CN=CN4)Br
Method in brief: as §1

[10] = compound: C1CN(CCC1(CC2=CC=C(C=C2)Cl)N)C3=NC=NC4=C3C=CN4
Method in brief: as §1

Target: VPS39 (UniProt Q96JC1)
Chain of UniProt Q96JC1 (Q96JC1 whole entry, looked up): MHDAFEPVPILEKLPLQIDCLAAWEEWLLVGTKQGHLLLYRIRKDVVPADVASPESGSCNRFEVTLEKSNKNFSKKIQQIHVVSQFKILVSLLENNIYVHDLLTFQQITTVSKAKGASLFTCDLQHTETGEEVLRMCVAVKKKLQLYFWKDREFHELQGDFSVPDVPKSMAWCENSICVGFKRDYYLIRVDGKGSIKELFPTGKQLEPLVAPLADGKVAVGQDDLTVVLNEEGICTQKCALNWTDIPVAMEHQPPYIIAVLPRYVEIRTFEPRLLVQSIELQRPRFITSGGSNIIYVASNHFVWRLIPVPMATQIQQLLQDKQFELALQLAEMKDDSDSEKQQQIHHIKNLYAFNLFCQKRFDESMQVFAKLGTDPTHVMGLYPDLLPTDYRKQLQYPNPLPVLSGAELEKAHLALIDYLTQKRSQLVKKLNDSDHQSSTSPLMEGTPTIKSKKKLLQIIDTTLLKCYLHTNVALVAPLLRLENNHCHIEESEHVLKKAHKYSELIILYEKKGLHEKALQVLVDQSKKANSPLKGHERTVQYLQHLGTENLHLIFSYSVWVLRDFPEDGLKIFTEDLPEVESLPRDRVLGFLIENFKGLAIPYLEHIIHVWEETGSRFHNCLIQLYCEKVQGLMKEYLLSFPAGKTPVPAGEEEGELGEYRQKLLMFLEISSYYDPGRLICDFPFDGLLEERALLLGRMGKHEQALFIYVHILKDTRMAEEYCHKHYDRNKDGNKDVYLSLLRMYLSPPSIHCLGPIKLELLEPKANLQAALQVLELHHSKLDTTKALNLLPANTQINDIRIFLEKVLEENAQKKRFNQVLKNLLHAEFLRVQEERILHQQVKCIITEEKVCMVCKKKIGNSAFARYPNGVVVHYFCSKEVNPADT
- log2 fold change [1]: -0.006
- log2 fold change [2]: 0.08
- log2 fold change [3]: -0.005
- log2 fold change [4]: 0.022
- log2 fold change [5]: 0
- log2 fold change [6]: 0.023
- log2 fold change [7]: -0.014
- log2 fold change [8]: -0.046
- log2 fold change [9]: 0.01
- log2 fold change [10]: 0.054

Target: TMEM219 (UniProt Q86XT9)
Chain of UniProt Q86XT9 (Q86XT9 whole entry, looked up): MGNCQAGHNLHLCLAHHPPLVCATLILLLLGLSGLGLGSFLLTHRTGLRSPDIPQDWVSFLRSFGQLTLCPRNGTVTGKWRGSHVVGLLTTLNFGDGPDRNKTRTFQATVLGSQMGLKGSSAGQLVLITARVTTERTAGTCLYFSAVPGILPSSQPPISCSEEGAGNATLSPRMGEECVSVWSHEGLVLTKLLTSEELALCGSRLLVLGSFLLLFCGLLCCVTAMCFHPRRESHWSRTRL
- log2 fold change [1]: -0.029
- log2 fold change [2]: 0.035
- log2 fold change [3]: 0.059
- log2 fold change [4]: 0.073
- log2 fold change [5]: 0.001
- log2 fold change [6]: 0.015
- log2 fold change [8]: 0.006
- log2 fold change [9]: 0.042
- log2 fold change [10]: 0.016

Target: TMEM106B (UniProt Q9NUM4)
Chain of UniProt Q9NUM4 (Q9NUM4 whole entry, looked up): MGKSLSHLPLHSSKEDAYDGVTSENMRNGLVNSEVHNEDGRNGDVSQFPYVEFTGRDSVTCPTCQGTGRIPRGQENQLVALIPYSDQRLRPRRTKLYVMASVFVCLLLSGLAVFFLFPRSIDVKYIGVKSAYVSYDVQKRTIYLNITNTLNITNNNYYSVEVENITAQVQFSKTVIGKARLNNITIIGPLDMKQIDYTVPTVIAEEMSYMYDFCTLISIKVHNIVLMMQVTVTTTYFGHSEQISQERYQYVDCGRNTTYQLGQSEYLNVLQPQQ
- log2 fold change [1]: 0.007
- log2 fold change [2]: 0.028
- log2 fold change [3]: -0.047
- log2 fold change [4]: 0.031
- log2 fold change [5]: 0.051
- log2 fold change [6]: -0.002
- log2 fold change [8]: 0.003
- log2 fold change [9]: -0.064
- log2 fold change [10]: 0.15

Target: TMEM87B (UniProt Q96K49)
- log2 fold change [1]: 0.035
- log2 fold change [2]: 0.059
- log2 fold change [3]: -0.069
- log2 fold change [4]: 0.013
- log2 fold change [5]: 0.003
- log2 fold change [6]: 0.055
- log2 fold change [7]: 0.009
- log2 fold change [8]: -0.143
- log2 fold change [9]: -0.06
- log2 fold change [10]: 0.047

Target: WASHC2C, A0A096LPC5
Sequence (A0A096LPC5 whole entry, looked up): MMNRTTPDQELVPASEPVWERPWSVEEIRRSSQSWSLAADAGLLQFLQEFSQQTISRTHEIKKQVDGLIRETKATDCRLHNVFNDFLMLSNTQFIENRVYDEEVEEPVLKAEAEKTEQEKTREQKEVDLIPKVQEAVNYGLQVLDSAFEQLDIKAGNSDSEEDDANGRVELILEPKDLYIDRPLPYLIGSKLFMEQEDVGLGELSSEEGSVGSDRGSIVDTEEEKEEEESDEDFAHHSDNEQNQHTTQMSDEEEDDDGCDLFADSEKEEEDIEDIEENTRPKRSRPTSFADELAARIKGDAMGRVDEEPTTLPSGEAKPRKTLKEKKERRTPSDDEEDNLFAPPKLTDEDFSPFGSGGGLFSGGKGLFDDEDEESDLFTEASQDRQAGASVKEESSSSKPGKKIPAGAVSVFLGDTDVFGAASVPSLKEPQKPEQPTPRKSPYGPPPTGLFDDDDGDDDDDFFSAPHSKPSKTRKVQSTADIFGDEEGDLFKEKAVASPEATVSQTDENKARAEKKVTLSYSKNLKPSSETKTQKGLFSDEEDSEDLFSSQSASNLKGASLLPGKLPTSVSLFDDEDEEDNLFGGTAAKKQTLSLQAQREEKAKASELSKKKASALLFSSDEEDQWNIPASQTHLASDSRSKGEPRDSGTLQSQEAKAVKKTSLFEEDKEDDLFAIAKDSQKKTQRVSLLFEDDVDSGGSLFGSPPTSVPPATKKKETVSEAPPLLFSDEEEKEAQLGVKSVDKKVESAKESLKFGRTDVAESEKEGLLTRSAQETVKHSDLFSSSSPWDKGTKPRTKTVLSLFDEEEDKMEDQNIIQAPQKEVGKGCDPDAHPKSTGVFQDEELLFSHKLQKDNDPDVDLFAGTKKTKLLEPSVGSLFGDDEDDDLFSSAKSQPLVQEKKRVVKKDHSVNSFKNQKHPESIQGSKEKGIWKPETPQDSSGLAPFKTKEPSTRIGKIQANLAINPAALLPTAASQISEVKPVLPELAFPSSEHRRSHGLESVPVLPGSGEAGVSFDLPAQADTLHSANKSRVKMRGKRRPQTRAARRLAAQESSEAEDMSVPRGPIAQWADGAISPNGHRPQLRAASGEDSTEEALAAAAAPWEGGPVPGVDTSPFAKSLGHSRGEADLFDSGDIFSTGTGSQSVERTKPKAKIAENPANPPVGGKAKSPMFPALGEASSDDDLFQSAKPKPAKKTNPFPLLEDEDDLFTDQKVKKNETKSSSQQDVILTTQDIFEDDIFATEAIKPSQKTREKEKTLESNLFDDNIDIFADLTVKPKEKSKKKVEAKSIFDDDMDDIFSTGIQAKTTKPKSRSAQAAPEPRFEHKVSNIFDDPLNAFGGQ
- log2 fold change [1]: 0.095
- log2 fold change [2]: -0.224
- log2 fold change [3]: -0.016
- log2 fold change [4]: -0.006
- log2 fold change [5]: 0.204
- log2 fold change [6]: 0.113
- log2 fold change [7]: 0.111
- log2 fold change [8]: -0.071
- log2 fold change [9]: -0.069
- log2 fold change [10]: 0.08

Target: TSFM (UniProt P43897)
- log2 fold change [1]: 0.037
- log2 fold change [2]: -0.004
- log2 fold change [3]: 0.302
- log2 fold change [4]: -0.206
- log2 fold change [5]: 0.189
- log2 fold change [6]: 0.044
- log2 fold change [7]: 0.11
- log2 fold change [8]: -0.069
- log2 fold change [9]: -0.016
- log2 fold change [10]: 0.095

Target: TOMM20 (UniProt Q15388)
- log2 fold change [1]: 0.073
- log2 fold change [2]: -0.01
- log2 fold change [3]: -0.013
- log2 fold change [4]: 0.004
- log2 fold change [5]: 0.012
- log2 fold change [6]: 0.018
- log2 fold change [7]: 0.049
- log2 fold change [8]: -0.006
- log2 fold change [9]: 0.007
- log2 fold change [10]: 0.027

Target: VWA3B isoform 6 (UniProt Q502W6)
- log2 fold change [1]: 0.107
- log2 fold change [2]: -0.036
- log2 fold change [3]: 0.213
- log2 fold change [4]: -0.057
- log2 fold change [5]: 0.048
- log2 fold change [6]: 0.111
- log2 fold change [7]: -0.214
- log2 fold change [8]: -0.049
- log2 fold change [9]: 0.03
- log2 fold change [10]: -0.03

Target: TSC2 (UniProt P49815)
- log2 fold change [1]: 0.276
- log2 fold change [2]: -0.047
- log2 fold change [3]: -0.104
- log2 fold change [4]: -0.297
- log2 fold change [5]: -0.025
- log2 fold change [6]: -0.135
- log2 fold change [7]: 0.06
- log2 fold change [8]: 0.063
- log2 fold change [9]: -0.001
- log2 fold change [10]: 0.199

Target: VPS33A (UniProt Q96AX1)
- log2 fold change [1]: 0.025
- log2 fold change [2]: 0.035
- log2 fold change [3]: -0.054
- log2 fold change [4]: -0.01
- log2 fold change [5]: 0.057
- log2 fold change [6]: 0.013
- log2 fold change [7]: 0.005
- log2 fold change [8]: -0.023
- log2 fold change [9]: -0.051
- log2 fold change [10]: -0.083

Target: WBP4 (UniProt O75554)
- log2 fold change [1]: 0
- log2 fold change [2]: -0.07
- log2 fold change [3]: 0.04
- log2 fold change [4]: 0.009
- log2 fold change [5]: -0.082
- log2 fold change [6]: 0.031
- log2 fold change [7]: -0.059
- log2 fold change [8]: -0.055
- log2 fold change [9]: 0.031
- log2 fold change [10]: 0.036

Target: TMEM164 (UniProt Q5U3C3)
Chain of UniProt Q5U3C3 (Q5U3C3 whole entry, looked up): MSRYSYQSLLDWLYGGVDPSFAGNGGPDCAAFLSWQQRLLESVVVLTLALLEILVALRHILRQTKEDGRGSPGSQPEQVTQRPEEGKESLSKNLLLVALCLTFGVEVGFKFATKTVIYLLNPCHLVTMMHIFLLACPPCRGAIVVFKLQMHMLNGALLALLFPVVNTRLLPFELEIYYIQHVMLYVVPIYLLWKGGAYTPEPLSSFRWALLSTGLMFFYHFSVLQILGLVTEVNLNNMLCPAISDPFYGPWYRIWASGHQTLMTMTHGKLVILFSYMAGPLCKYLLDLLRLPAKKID
- log2 fold change [1]: -0.103
- log2 fold change [2]: 0.178
- log2 fold change [3]: 0.041
- log2 fold change [4]: 0.002
- log2 fold change [5]: 0.129
- log2 fold change [6]: 0.078
- log2 fold change [8]: 0.017
- log2 fold change [9]: -0.042
- log2 fold change [10]: 0.021

Target: UBR2 (UniProt Q8IWV8)
- log2 fold change [1]: 0.019
- log2 fold change [2]: 0.067
- log2 fold change [3]: -0.108
- log2 fold change [4]: 0.051
- log2 fold change [5]: 0.045
- log2 fold change [6]: 0.046
- log2 fold change [7]: -0.08
- log2 fold change [8]: -0.189
- log2 fold change [9]: 0.016
- log2 fold change [10]: 0.018

Target: UBLCP1 (UniProt Q8WVY7)
- log2 fold change [1]: 0.03
- log2 fold change [2]: 0.089
- log2 fold change [3]: 0.024
- log2 fold change [4]: -0.022
- log2 fold change [5]: -0.029
- log2 fold change [6]: 0.005
- log2 fold change [7]: -0.019
- log2 fold change [8]: 0.038
- log2 fold change [9]: 0.035
- log2 fold change [10]: -0.262 (active)

Target: UQCR10 (UniProt Q9UDW1)
Chain of UniProt Q9UDW1 (Q9UDW1 whole entry, looked up): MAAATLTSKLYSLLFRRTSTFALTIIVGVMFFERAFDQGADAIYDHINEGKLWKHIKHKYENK
- log2 fold change [1]: -0.026
- log2 fold change [2]: 0.056
- log2 fold change [3]: 0.069
- log2 fold change [4]: -0.023
- log2 fold change [5]: 0.034
- log2 fold change [6]: 0.014
- log2 fold change [7]: 0.046
- log2 fold change [8]: -0.003
- log2 fold change [9]: 0.006
- log2 fold change [10]: 0

Target: TMEM104 (UniProt Q8NE00)
Chain of UniProt Q8NE00 (Q8NE00 whole entry, looked up): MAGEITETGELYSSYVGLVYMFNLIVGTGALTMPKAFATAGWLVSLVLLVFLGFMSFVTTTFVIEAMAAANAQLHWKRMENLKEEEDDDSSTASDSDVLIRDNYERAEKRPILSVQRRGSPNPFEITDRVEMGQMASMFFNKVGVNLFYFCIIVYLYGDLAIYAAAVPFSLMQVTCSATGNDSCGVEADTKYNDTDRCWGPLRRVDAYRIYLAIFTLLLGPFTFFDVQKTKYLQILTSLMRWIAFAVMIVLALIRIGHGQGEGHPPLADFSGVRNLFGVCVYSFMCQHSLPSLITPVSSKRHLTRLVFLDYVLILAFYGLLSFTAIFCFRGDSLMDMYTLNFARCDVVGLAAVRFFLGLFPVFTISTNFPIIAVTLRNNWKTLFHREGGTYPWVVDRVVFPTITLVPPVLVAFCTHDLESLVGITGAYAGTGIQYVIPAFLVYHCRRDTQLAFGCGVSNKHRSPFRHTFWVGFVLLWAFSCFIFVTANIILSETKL
- log2 fold change [1]: 0.08
- log2 fold change [2]: -0.026
- log2 fold change [3]: 0.037
- log2 fold change [4]: 0.026
- log2 fold change [5]: 0.039
- log2 fold change [7]: 0.013
- log2 fold change [8]: -0.015

Target: UHRF1BP1L (UniProt A0JNW5)
- log2 fold change [1]: -0.024
- log2 fold change [2]: 0.017
- log2 fold change [3]: 0.016
- log2 fold change [4]: 0.027
- log2 fold change [5]: 0.042
- log2 fold change [6]: 0.01
- log2 fold change [7]: -0.009
- log2 fold change [8]: 0.025
- log2 fold change [9]: -0.007
- log2 fold change [10]: 0.061

Target: TNPO1 (UniProt Q92973)
- log2 fold change [1]: -0.032
- log2 fold change [2]: 0.08
- log2 fold change [3]: 0.038
- log2 fold change [4]: 0.011
- log2 fold change [5]: -0.006
- log2 fold change [6]: 0.016
- log2 fold change [7]: 0.008
- log2 fold change [8]: -0.027
- log2 fold change [9]: -0.001
- log2 fold change [10]: 0

Target: TRIP10 isoform 2 (UniProt Q15642)
Chain of UniProt Q15642 (Q15642 whole entry, looked up): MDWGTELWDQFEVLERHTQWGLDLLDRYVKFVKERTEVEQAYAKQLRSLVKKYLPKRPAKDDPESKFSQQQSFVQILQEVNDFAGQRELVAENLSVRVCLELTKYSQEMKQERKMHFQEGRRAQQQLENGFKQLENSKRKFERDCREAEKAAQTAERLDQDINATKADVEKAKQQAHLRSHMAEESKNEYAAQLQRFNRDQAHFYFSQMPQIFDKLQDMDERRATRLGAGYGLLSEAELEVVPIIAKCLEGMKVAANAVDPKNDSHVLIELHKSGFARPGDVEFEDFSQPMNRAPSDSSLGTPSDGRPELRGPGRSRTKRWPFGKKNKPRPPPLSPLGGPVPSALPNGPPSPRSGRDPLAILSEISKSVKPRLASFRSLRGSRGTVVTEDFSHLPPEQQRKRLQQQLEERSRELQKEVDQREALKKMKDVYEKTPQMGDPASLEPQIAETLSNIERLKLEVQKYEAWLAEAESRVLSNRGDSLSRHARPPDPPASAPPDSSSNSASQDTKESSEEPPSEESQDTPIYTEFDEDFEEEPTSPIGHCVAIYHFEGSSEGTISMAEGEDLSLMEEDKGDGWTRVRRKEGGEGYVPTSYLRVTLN
- log2 fold change [1]: -0.116
- log2 fold change [2]: -0.002
- log2 fold change [3]: 0.112
- log2 fold change [4]: 0.094
- log2 fold change [5]: -0.069
- log2 fold change [6]: 0.055
- log2 fold change [7]: 0.326
- log2 fold change [8]: 0.055
- log2 fold change [9]: -0.089
- log2 fold change [10]: 0.014

Target: TSEN2 (UniProt Q8NCE0)
- log2 fold change [1]: 0.08
- log2 fold change [2]: -0.001
- log2 fold change [3]: -0.016
- log2 fold change [4]: 0.029
- log2 fold change [5]: 0.041
- log2 fold change [6]: 0.098
- log2 fold change [7]: 0.023
- log2 fold change [8]: 0.023
- log2 fold change [9]: -0.04
- log2 fold change [10]: 0.061

Target: UBE2J2 isoform 3 (UniProt Q8N2K1)
Chain of UniProt Q8N2K1 (Q8N2K1 whole entry, looked up): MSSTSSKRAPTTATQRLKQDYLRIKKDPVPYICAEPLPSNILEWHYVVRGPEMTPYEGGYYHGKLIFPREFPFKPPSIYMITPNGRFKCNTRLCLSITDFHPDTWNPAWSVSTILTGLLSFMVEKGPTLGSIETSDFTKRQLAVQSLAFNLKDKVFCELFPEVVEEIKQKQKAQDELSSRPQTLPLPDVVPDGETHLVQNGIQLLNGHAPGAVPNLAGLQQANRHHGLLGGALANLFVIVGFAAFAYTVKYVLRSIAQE
- log2 fold change [1]: -0.096
- log2 fold change [2]: 0.154
- log2 fold change [3]: 0.026
- log2 fold change [4]: 0.07
- log2 fold change [5]: -0.057
- log2 fold change [6]: 0.126
- log2 fold change [8]: -0.039
- log2 fold change [9]: -0.145
- log2 fold change [10]: -0.015

Target: XIAP (UniProt P98170)
Chain of UniProt P98170 (P98170 whole entry, looked up): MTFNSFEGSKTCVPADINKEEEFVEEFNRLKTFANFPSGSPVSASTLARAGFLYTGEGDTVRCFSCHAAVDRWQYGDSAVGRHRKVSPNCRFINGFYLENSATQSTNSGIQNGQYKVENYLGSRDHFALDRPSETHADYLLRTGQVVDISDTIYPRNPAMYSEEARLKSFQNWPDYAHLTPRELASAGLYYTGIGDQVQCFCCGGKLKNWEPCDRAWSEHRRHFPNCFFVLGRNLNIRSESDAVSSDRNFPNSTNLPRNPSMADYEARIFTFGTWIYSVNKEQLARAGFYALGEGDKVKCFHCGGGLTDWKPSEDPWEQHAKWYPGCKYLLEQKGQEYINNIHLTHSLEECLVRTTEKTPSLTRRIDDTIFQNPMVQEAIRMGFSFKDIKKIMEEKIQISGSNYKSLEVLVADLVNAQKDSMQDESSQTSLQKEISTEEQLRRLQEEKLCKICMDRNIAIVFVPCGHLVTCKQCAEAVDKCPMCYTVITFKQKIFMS
- log2 fold change [1]: 0.166
- log2 fold change [2]: 0.062
- log2 fold change [3]: 0.1
- log2 fold change [4]: -0.002
- log2 fold change [5]: 0.075
- log2 fold change [6]: -0.018
- log2 fold change [8]: -0.002
- log2 fold change [9]: -0.024
- log2 fold change [10]: 0.065

Target: UBAP2L isoform 1 (UniProt Q14157)
- log2 fold change [1]: -0.126
- log2 fold change [2]: 0.013
- log2 fold change [3]: -0.003
- log2 fold change [4]: 0.083
- log2 fold change [5]: -0.06
- log2 fold change [6]: -0.023
- log2 fold change [7]: 0.04
- log2 fold change [8]: -0.024
- log2 fold change [9]: -0.082
- log2 fold change [10]: 0.017

Target: UBAP2L isoform 5 (UniProt Q14157)
- log2 fold change [1]: 0.057
- log2 fold change [2]: -0.005
- log2 fold change [3]: 0.005
- log2 fold change [4]: 0
- log2 fold change [5]: 0.013
- log2 fold change [6]: 0.015
- log2 fold change [7]: -0.029
- log2 fold change [8]: -0.03
- log2 fold change [9]: -0.007
- log2 fold change [10]: 0.026
